# Reference: PubChem BioAssay
# The source made the active and inactive calls. Unless noted, how the calls were made is not given here.
# Columns and labels:
# [1] = tested on: Wnt5a (protein binding on small-molecule microarray); assay: Wnt5a binders on small-molecule microarray, primary screen, biophysical, 635/667 nm fluorescence (AID 1142); settings: 635 nm fluorescence, higher = more signal;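 further: fluorescence read at 667 nm with signal to noise per printed feature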
# [2] = cell viability in Huh7 cells, primary screen, cytotoxicity control for HCV replication inhibitor project, CellTiter-Glo luminescence, basal, 48 h (AID 1143); settings: Huh7 HCV replicon, higher = more signal, called active from +8 up or from −8 down;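 further: Huh7 hepatoma cells carrying a hepatitis C replication reporter with no stimulus; test concentration not given here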
# [3] = P. aeruginosa biofilm formation inhibitors, primary screen, PAO1 strain, BacTiter-Glo luminescence, LB-PBS (AID 1144); settings: 12 h, higher = more signal
# [4] = CREB reporter modulators without forskolin, primary screen, cell-based, PC12, CRE-LacZ reporter, unstimulated (AID 1145); settings: no forskolin, luminescence, 4.5 h, higher = more signal, called active from +8 up or from −8 down
# [5] = CREB reporter modulators under forskolin, primary screen, cell-based, PC12, CRE-LacZ reporter, forskolin-stimulated (AID 1146); settings: luminescence, 4.5 h, higher = more signal, called active from +8 up or from −8 down;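 further: PC12 cells with 6xCRE LacZ reporter stimulated by forskolin 10 µM; beta-galactosidase reporter signal reflecting CREB driven transcription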
# [6] = molecular target: Streptavidin (Streptomyces avidinii) (UniProt P22629); assay: streptavidin binders on small-molecule microarray, primary screen, artefact control for SMM compound annotation, biophysical, 635/667 nm fluorescence (AID 1147); settings: streptavidin binding, higher = more signal;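 further: signal reflects streptavidin binding to arrayed compounds as a control protein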
# [7] = small-molecule binders of probe aInhba, primary screen, biochemical, small-molecule microarray, 635/667 nm fluorescence (AID 1148); settings: higher = more signal;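 further: score merges 667nm spot fluorescence with signal-to-noise for antibody binding to printed compounds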
# [8] = molecular target: Torsin-1A (Homo sapiens) (UniProt O14656); assay: torsin A binders from cell lysate, primary screen, small-molecule microarray, wild-type, 635/667 nm (AID 1149); settings: COS7 hTOR1A-WT lysate, 635 nm fluorescence, higher = more signal
# [9] = molecular target: Torsin-1A (Homo sapiens) (UniProt O14656); assay: small-molecule binders of mutant TOR1A in lysate, primary screen, cell lysate, small-molecule microarray, COS7 lysate, 635/667 nm fluorescence (AID 1150); settings: COS7 hTOR1A mutant lysate, 635 nm fluorescence, higher = more signal;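 further: score pools 667 nm emission and signal to noise measuring lysate protein binding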
# [10] = tested on: Sonic hedgehog protein (Shh); assay: small-molecule binders of Shh protein, primary screen, biochemical, small-molecule microarray, 635/667 nm fluorescence (AID 1151); settings: small-molecule microarray binding, 635 nm fluorescence; higher = more signal;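 further: Shh protein binding to compounds spotted on small-molecule microarray slides; score combines spot fluorescence intensity with signal-to-noise across triplicate slides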
# [11] = E. coli DRC41 culture turbidity changes, primary screen, E. coli filamentation inducer project, strain DRC41, OD650, 48 h (AID 1152);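 further: E. coli MC1000 strain DRC41 lacking acrAB efflux pump and sulA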; settings: E. coli DRC41 (acrAB sulA), higher = more signal, called active from +8 up or from −8 down
# [12] = small-molecule binders of probe aLefty1, primary screen, biochemical, small-molecule microarray, 635/667 nm fluorescence (AID 1153); settings: higher = more signal;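 further: score merges spot fluorescence with signal-to-noise ratio from the scanned slide images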
# [13] = PSAC antagonists in infected red cells, primary screen, cell-based, P. falciparum Indochina, OD700, 1 h (AID 1154); settings: P. falciparum Indochina infected RBC osmotic lysis, higher = more signal, called active from +8 up or from −8 down
# [14] = PSAC antagonists in infected red cells, primary screen, cell-based, P. falciparum Indochina, OD700, 2 h (AID 1155);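 further: lysis reports solute entry through the parasite surface anion channel PSAC; channel blockers reduce lysis of infected cells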; settings: P. falciparum Indochina infected erythrocytes, osmotic lysis OD700; higher = more signal, called active from +8 up or from −8 down
# [15] = osmotic lysis modulators in infected erythrocytes, primary screen, PSAC antagonist project, cell-based, P. falciparum Indochina, OD700, 3 h (AID 1156); settings: higher = more signal, called active from +8 up or from −8 down
# [16] = PSAC antagonists in infected red cells, primary screen, cell-based, P. falciparum Indochina, OD700, 18 h (AID 1157); settings: P. falciparum Indochina infected erythrocytes, osmotic lysis OD700, 18 h; higher = more signal, called active from +8 up or from −8 down
# [17] = modulators of S6 phosphorylation in cells, primary screen, cell-based, A549, cytoblot, luminescence, serum-stimulated (AID 1158); settings: A549 phospho-S6 cytoblot, 5 h, higher = more signal;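 further: serum-stimulated A549 lung adenocarcinoma cells; signal is phosphorylated S6 detected by cytoblot immunostaining with HRP secondary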
# [18] = molecular target: NADPH oxidase 2 (Homo sapiens) (UniProt P04839); assay: NOX2-dependent H2O2 signal modulators, primary screen, NOX inhibitor project, cell-based, HEK293-NOX2, PMA-stimulated, Amplex Red fluorescence (AID 1159); settings: 45 min, higher = more signal, called active from +8 up or from −8 down; further: test concentration not given here
# [19] = molecular target: NADPH oxidase 4 (Homo sapiens) (UniProt Q9NPH5); assay: NOX4-dependent H2O2 signal modulators, primary screen, NOX inhibitor project, cell-based, HEK293-NOX4, tetracycline-induced, Amplex Red fluorescence (AID 1160); settings: 45 min, higher = more signal, called active from +8 up or from −8 down
# [20] = molecular target: NADPH oxidase 5 (Homo sapiens) (UniProt Q96PH1); assay: NOX5-dependent H2O2 signal modulators, primary screen, NOX inhibitor project, cell-based, HEK293-NOX5, Amplex Red fluorescence (AID 1161); settings: HEK293-NOX5, ionomycin, 45 min, higher = more signal
# NADPH oxidase 5 (Homo sapiens), sequence (Q96PH1 whole entry, looked up): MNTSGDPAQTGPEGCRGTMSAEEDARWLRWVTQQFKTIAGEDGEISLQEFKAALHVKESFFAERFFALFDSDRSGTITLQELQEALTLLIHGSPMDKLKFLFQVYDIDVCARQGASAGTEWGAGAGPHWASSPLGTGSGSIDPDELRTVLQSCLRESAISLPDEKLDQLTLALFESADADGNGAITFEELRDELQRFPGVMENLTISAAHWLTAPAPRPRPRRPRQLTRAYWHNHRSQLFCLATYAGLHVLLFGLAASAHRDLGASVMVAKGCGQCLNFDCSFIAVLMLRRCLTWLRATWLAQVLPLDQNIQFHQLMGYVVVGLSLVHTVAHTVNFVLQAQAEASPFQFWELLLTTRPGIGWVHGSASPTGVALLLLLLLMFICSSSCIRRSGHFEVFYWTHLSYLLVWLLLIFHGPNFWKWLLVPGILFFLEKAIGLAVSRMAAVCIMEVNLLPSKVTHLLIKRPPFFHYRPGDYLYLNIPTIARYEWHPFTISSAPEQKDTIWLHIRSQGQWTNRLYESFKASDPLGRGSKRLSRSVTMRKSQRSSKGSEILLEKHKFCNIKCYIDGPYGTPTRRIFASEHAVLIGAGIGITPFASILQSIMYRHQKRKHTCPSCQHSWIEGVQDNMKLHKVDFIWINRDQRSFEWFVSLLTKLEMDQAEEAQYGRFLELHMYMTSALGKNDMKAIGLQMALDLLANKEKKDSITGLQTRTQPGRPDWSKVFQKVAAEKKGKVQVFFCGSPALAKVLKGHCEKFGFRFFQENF
# Torsin-1A (Homo sapiens), sequence (O14656 whole entry, looked up): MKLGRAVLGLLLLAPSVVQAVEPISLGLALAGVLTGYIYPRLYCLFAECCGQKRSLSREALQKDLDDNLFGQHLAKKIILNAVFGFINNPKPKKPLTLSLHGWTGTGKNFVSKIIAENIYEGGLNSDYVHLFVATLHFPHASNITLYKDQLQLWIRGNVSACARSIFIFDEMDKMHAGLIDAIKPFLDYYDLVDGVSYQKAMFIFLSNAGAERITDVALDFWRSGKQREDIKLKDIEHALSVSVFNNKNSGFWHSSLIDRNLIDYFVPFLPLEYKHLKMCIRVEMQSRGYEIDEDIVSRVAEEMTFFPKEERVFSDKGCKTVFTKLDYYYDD
# NADPH oxidase 2 (Homo sapiens), sequence (P04839 whole entry, looked up): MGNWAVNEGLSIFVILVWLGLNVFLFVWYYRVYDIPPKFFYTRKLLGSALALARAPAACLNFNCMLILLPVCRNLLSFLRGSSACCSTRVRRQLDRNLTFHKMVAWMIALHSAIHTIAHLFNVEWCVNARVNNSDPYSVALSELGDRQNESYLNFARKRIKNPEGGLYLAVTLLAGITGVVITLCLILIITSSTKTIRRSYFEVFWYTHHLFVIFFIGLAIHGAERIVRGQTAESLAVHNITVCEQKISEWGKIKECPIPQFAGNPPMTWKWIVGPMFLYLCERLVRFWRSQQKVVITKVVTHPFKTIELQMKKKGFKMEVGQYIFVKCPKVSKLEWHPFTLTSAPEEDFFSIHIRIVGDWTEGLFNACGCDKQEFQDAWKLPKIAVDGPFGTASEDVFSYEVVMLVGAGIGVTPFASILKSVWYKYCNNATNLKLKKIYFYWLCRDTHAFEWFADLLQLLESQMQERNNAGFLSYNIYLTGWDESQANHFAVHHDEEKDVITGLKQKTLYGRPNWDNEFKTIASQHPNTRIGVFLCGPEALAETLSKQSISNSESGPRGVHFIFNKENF
# Streptavidin (Streptomyces avidinii), sequence (P22629 whole entry, looked up): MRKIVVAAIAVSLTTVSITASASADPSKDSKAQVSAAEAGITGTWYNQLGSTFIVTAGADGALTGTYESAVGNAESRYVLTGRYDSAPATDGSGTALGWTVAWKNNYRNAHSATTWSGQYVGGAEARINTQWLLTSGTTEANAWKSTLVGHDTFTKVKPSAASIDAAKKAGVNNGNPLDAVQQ
# NADPH oxidase 4 (Homo sapiens), sequence (Q9NPH5 whole entry, looked up): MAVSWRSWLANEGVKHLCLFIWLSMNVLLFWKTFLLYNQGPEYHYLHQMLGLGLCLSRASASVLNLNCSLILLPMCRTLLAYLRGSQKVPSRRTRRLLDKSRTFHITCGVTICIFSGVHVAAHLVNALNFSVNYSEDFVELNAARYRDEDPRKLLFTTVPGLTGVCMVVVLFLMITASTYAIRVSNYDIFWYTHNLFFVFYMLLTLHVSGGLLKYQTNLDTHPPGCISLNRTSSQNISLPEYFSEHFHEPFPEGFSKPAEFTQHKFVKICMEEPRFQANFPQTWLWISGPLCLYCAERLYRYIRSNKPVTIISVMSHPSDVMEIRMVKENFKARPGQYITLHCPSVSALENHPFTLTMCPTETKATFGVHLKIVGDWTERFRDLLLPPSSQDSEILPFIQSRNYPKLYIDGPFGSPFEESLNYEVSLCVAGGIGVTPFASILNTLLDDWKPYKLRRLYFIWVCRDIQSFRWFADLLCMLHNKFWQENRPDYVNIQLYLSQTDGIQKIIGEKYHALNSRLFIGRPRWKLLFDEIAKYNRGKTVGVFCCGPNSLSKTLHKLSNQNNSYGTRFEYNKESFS
Compound,composite z-score [1],z-score [2],z-score [3],z-score [4],z-score [5],composite z-score [6],composite z-score [7],composite z-score [8],composite z-score [9],composite z-score [10],z-score [11],composite z-score [12],z-score [13],z-score [14],z-score [15],z-score [16],z-score [17],z-score [18],z-score [19],z-score [20]
O=C1C2C=CC(C(O)CCc3ccccc3)N(Nc3ccccc3F)C2C(=O)N1c1ccccc1 (stereo not given),0.43,-0.381 (inactive),-0.315 (inactive),-0.331 (inactive),0.654 (inactive),0.787,0.131,0.204,0.538,0.366,-0.383 (inactive),-0.322,1.87 (inactive),1.15 (inactive),0.517 (inactive),0.807 (inactive),-0.638,0.236 (inactive),-0.452 (inactive),-0.449
COCCOC(=O)N1C(=O)[C@@]2(c3cc(C#Cc4ccc(OC)cc4)ccc31)[C@H](c1ccc(OCCO)cc1)N1[C@H](c3ccccc3)[C@H](c3ccccc3)OC(=O)[C@H]1[C@@H]2C(=O)N1CCN(c2ncccn2)CC1,0.377,-0.438 (inactive),-0.112 (inactive),0.0695 (inactive),0.559 (inactive),0.165,0.0464,0.846,0.775,1.69,-0.0791 (inactive),0.042,5.07 (inactive),2.39 (inactive),0.738 (inactive),1.17 (inactive),-0.451,0.938 (inactive),-1.34 (inactive),0.656
CCOC(=O)C[C@H]1[C@H](OC(=O)c2ccc(C(=O)c3ccccc3)cc2)[C@@H](NC(=O)c2ccccc2)c2cc(OCCCO)ccc2N1C(=O)Cc1ccc(OC)cc1,0.285,0.0963 (inactive),-0.0343 (inactive),2.75 (inactive),0.0836 (inactive),0.101,-0.0413,-0.0962,0.322,-0.0887,-0.126 (inactive),-0.185,3.37 (inactive),0.656 (inactive),-0.391 (inactive),0.259 (inactive),-0.0114,0.924 (inactive),0.983 (inactive),1.45
NC(=O)NCC#Cc1ccc2c(c1)[C@]1(C(=O)N2)[C@H](c2ccccc2OCCO)N2[C@H](c3ccccc3)[C@H](c3ccccc3)OC(=O)[C@H]2[C@@H]1C(=O)Nc1nc2ccccc2s1,-0.0307,0.0402 (inactive),-1.39 (inactive),-0.0784 (inactive),0.335 (inactive),0.441,0.0314,-0.671,0.0313,0.812,0.726 (inactive),0.0692,1.19 (inactive),1.36 (inactive),-5.62 (inactive),1.28 (inactive),-0.0906,1.95 (inactive),1.32 (inactive),0.883
C=CCC(OC(C)=O)[C@@H]1[C@@H](N(Cc2ccc(-c3cccc(C(F)(F)F)c3)o2)C(=O)c2ccc(C)cc2)c2cc(OCCCO)ccc2N1C(=O)Cc1ccc2ccccc2c1 (stereo not given in full),-0.125,-0.0329 (inactive),-0.568 (inactive),-1.1 (inactive),-0.0977 (inactive),-0.269,-0.024,-0.563,-0.702,0.223,1.93 (inactive),-0.0035,1.05 (inactive),0.172 (inactive),-0.305 (inactive),0.825 (inactive),0.533,-0.439 (inactive),1.04 (inactive),1.51
CCCCN1CC=CC23O[C@@H]4C=CCCOC(=O)C4[C@H]2C(=O)N(CCCCCCO)[C@@H]3C1=O (stereo not given in full),-0.767,0.311 (inactive),0.844 (inactive),0.333 (inactive),-0.199 (inactive),-0.564,-0.208,-1.22,-1.23,1.65,-0.288 (inactive),-0.147,0.371 (inactive),0.491 (inactive),0.711 (inactive),0.258 (inactive),-0.493,1.24 (inactive),-0.13 (inactive),1.85
COCCCNC(=O)[C@]1(CCC(=O)OC(C)(C)C)N=C(c2ccc(OCCCO)cc2)O[C@@H]1c1ccccc1CN=[N+]=[N-],0.297,0.107 (inactive),-0.514 (inactive),-0.459 (inactive),-1.18 (inactive),1.24,0.287,1.64,1.58,0.233,-0.458 (inactive),1.06,26.3 (active),7.34 (inactive),0.785 (inactive),1.13 (inactive),-0.0406,-0.974 (inactive),0.289 (inactive),-0.307
CCOC(=O)C[C@H]1[C@H](OC(=O)c2ccc(C(=O)c3ccccc3)cc2)[C@@H](NC(=O)CC(C)C)c2cc(OCCCO)ccc2N1C(=O)c1ccc2ccccc2n1,0.188,-0.772 (inactive),-1.04 (inactive),0.469 (inactive),-0.23 (inactive),1.22,-0.003,0.396,0.15,1.27,1.66 (inactive),-0.0518,3.64 (inactive),0.582 (inactive),0.0206 (inactive),-0.135 (inactive),0.276,-1.46 (inactive),0.892 (inactive),0.97
COc1ccc([Si](C)(C)[C@H]2[C@H](CCO)O[C@@]3(C(=O)N(Cc4ccc(N(C=O)c5ccccc5)cc4)c4ccccc43)[C@@H]2C)cc1,-0.308,-5.81 (inactive),-0.305 (inactive),1.92 (inactive),-1.24 (inactive),0.114,-0.157,-0.498,-0.074,0.399,-0.208 (inactive),0.0406,17.5 (active),5.72 (inactive),-0.149 (inactive),1.87 (inactive),0.788,0.118 (inactive),0.859 (inactive),2.37
